Source: PubChem BioAssay (National Center for Advancing Translational Sciences (NCATS))
BAZ2B block: blocks human BAZ2B; AID 504333; Q9UIF8; Potency, µM (titrated, usually from 114 µM), without a hit: top-dose activity change, negative = inhibition, usual class: inhibitors; AlphaScreen BAZ2B-H3K14Ac peptide displacement; 360,000 compounds, 4.4% hits; further: on the % scale 0 is the no-effect control and ±100 the full control effect; nearly all actives have a fitted effect of over 60% in size
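Compounds, titrated to a top concentration of 110 uM, were incubated 30 min at room temperature with preformed BAZ2B/acetyl-K14 H3 peptide complex (50 nM each). Proximity signal was measured by AlphaScreen after 20 min with beads.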
HP1b chromo inh: blocks HP1-beta chromodomain binding to methylated histone tails | AlphaScreen HP1-beta / biotin-H3K9me3 peptide binding | AID 540317 | P83916 | Potency, µM (doses to about 114 µM), for the others: at the top dose activity change, negative = inhibition, most hits filed as inhibitors | 390,000 compounds, 0.56% hits; further: nearly all actives have a fitted effect of over 70% in size
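HP1-beta protein (50 nM final) preincubated 30 min at room temperature with biotinylated H3(1-18)K9me3 peptide (50 nM) in PBS pH 7.4, 0.01% Tween-20, then compound added for 30 min. AlphaScreen streptavidin donor/nickel chelate acceptor beads (10 ug/mL final), 30 min dark, luminescence read.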
GLS inhibitor: glutaminase GLS (human) inhibition; GLS enzymatic activity, qHTS titration; O94925; AID 624170; Potency, µM (top dose mostly 45.5 µM), without a hit: top-dose activity change, negative = inhibition, usual class: inhibitors; 410,000 compounds, 0.21% hits; further: on the % scale 0 is the no-effect control and ±100 the full control effect
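Two-point fluorescence kinetic (t0, 30 min RT) for hKGA; glutamate detected via glutamate oxidase–HRP–Amplex Red. Substrate: 1 mM L-glutamine solution; buffer 45 mM KH2PO4, pH 8.2.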
L3MBTL1 inh: blocks human L3MBTL1; Q9Y468; AlphaScreen L3MBTL1–H3K9me1 peptide binding; Potency, µM (highest dose often 57.1 µM), without a hit: top-dose activity, negative = inhibition, actives largely listed as inhibitors; 230,000 compounds, 0.66% hits; AID 485360; further: on the % scale 0 is the no-effect control and ±100 the full control effect; nearly all actives have a fitted effect of over 60% in size
Target sequence (Q9Y468 whole entry, looked up): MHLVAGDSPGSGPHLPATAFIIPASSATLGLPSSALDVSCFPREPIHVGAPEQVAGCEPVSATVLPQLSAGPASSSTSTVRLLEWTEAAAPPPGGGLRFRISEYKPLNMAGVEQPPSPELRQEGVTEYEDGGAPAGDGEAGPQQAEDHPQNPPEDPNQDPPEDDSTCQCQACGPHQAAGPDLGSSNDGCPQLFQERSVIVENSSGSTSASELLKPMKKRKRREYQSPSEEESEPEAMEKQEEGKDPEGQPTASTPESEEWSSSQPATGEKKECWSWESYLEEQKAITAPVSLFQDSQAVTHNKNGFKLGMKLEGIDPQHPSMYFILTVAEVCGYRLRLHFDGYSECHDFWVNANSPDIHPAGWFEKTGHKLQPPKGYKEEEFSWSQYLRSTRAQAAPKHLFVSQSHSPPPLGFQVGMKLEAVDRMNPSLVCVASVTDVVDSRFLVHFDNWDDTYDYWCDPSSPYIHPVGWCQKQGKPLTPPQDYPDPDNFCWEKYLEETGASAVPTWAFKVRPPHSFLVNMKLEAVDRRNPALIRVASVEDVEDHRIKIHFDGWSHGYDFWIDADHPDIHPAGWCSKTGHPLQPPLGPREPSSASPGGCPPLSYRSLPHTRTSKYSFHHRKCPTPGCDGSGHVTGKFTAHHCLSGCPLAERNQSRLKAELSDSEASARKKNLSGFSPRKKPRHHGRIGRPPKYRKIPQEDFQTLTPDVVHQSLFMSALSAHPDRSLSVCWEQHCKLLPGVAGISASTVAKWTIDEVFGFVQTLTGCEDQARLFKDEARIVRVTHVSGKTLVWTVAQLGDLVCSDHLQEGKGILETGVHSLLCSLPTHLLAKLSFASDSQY
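AlphaScreen assay: L3MBTL1 (50 nM final) was preincubated 30 min at room temperature with biotinylated H3(1-15)K9me1 peptide (75 nM final), then 30 min with library compounds; streptavidin donor and nickel chelate acceptor beads (10 ug/mL final) added, 30 min dark.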
G9a inh: G9a (human) methyltransferase inhibition; AID 504332; 350,000 compounds, 8.8% hits; Potency, µM (top dose mostly 102 µM), for inactives: top-dose activity, negative = inhibition, usual class: inhibitors; G9a H3K9 monomethylation, AlphaScreen, 2 h; Q96KQ7; further: on the % scale 0 is the no-effect control and ±100 the full control effect; nearly all actives have a fitted effect of over 75% in size
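Quantitative HTS format: methyltransferase activity on a biotin-tagged H3K9 peptide is measured by AlphaScreen, using a rabbit anti-monomethyl-H3K9 antibody with streptavidin donor and anti-IgG acceptor beads. Final levels are 20 nM enzyme, 500 nM peptide, 20 uM SAM; 2 h RT.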
JMJD2A Tudor inh: blocks the human JMJD2A Tudor domain. Potency, µM (titrated, usually from 114 µM), inactives show at the highest dose activity change, negative = inhibition, hits mostly inhibitors. 390,000 compounds, 4.4% hits. O75164. AlphaScreen JMJD2A-Tudor / H3K4me3 peptide binding; further: on the % scale 0 is the no-effect control and ±100 the full control effect; nearly all actives have a fitted effect of over 50% in size
Active calls of the source: *; u = inconclusive; x = not tested or not shown; ! = not confirmed by another sample; [ ] = another dose, or the depositor's remark. Hits are enriched below; roughly 10% of the tested compounds scored in any of these assays. The call rests on the fitted dose curve; in most records, active means well fitted curve in the direction sought with a large enough effect; inconclusive means small, poorly fitted or top-dose-only effect, or another doubt; inactive means no such curve, though single readings can be large; an effect the other way counts as inactive or inconclusive. Potency means the concentration at half of the fitted maximal effect.

SMILES | BAZ2B block | HP1b chromo inh | GLS inhibitor | L3MBTL1 inh | G9a inh | JMJD2A Tudor inh
CC(=O)Nc1cccc(N=NN2CCCCC2)c1 | -28% | 4% | -9% | 5% | 22µM* | -19%
COCCNCC(=O)Nc1ccc(OC(F)(F)F)cc1 | 50µM* | u | 6% | 15% | 22µM* | 0.79µM*
CCCOc1ccccc1/C=C1/C(=O)ON=C1C | -35% | 28% | 5% | x | -22% | 0%
COc1ccc(-c2nnc3sc(CN4C(=O)c5ccccc5C4=O)nn23)cc1 | -1% | -7% | 8% | -2% | 35µM* | -3%
Cc1ccc2nc(-c3ccc(NC(=O)COCC(=O)O)cc3)sc2c1 | -4% | 23% | 1% | 0% | 50µM* | -20%
Cc1ccc(Cn2c(=O)c3ccccc3n3c(-c4ccccc4)nnc23)cc1 | 0% | 35% | -9% | x | -47%[59 µM] | 4%
Cc1ccc2sc(N(CCCN(C)C)C(=O)c3nc4ccccc4s3)nc2c1C | -26% | u | 0% | -20% | 45µM* | -34%
CC(C)N1CCN(C(=O)c2ccc([N+](=O)[O-])cc2)CC1 | x | u | -2% | x | x | 79µM*
NC(=O)c1ccccc1NC(=O)Cn1nc(Cc2cccnc2)c2ccccc2c1=O | -19% | 9% | -12% | x | u | -32%
COc1cc(/C=N/n2c(C)nnc2C)cc(OC)c1OC | -4% | 49% | -4% | x | -5% | 17%
C/C(CC(=O)NC1CCCCC1)=N\NC(=O)c1ccc(Br)cc1 | 2% | 37% | -2% | x | -19% | 1%
CCCN(CCC)CC(O)Cn1cc(/C=C/C(=O)c2ccc(OC)cc2)c2ccccc21 (stereo not given) | u | -19% | -5% | x | -45%[59 µM] | 45µM*
O=C(Nc1ncccc1O)c1ccc(NS(=O)(=O)c2ccc3[nH]c(=O)[nH]c3c2)cc1 | 79µM* | -4% | 42% | -9% | 71µM* | -22%
Cc1ccc(CSc2nc3cccnc3n2Cc2ccc(C(=O)NCCc3cccs3)cc2)cc1 | 0% | 34% | 1% | x | 3%[59 µM] | 4%
N#CC(c1ccc(Cl)cc1)c1c(Cl)cc(-n2ncc(=O)[nH]c2=O)cc1Cl (stereo not given) | x | x | 3% | x | u | x
Cc1ccc(S(=O)(=O)c2nc(-c3ccccc3Cl)oc2N(C)C)cc1 | -1% | 10% | -7% | x | x | -23%
CC(C)c1ccc(CN(Cc2ccco2)c2cnc(S(C)(=O)=O)nc2C(=O)Nc2ccc(F)cc2)cc1 | -24% | 17% | 1% | x | -14%[59 µM] | u
Cc1ccc(Nc2nc(NCc3ccco3)nc3nccnc23)c(C)c1 | x | 160% | x | x | x | u
CC(C)C[C@@H](CNCC(=O)[C@H](CC(C)C)NC(=O)c1[nH]cnc1C(=O)N[C@H](CN)CC(C)C)NC(=O)c1nc[nH]c1C(=O)N[C@@H](Cc1ccccc1)C(=O)O | x | 22% | -13% | x | x | u
COc1ccccc1NC(=O)CN1CCCCCC1 | -2% | 13% | 6% | x | 17% | -8%
COc1ccccc1C(NC(C)=O)c1cc(Cl)c2cccnc2c1O (stereo not given) | -13% | 36% | -10% | x | 18% | u
Cc1cccc(Nc2nnc(-c3ccc(N4CCOCC4)c([N+](=O)[O-])c3)c3ccccc23)c1 | u | 4% | 1% | -29% | 10µM* | u
Cc1ccc(NC(=O)c2cc(-c3cccs3)nc3ccccc23)c(C)c1 | 0% | 39% | -2% | x | 0%[59 µM] | -3%
O=C(CNC(=O)c1ccc(C(F)(F)F)cc1)OC(C(=O)Nc1cc(C(F)(F)F)ccc1Cl)c1ccccc1 (stereo not given) | x | x | x | x | x | -19%
O=C(CSCc1cnn(-c2ccccc2)c1-n1cccc1)NCc1ccc(F)cc1 | -5% | 37% | 2% | x | -40%[59 µM] | 8%
SMILES | BAZ2B block | HP1b chromo inh | GLS inhibitor | L3MBTL1 inh | G9a inh | JMJD2A Tudor inh
CCOc1ccccc1-c1nc(C(N)=O)c2c(n1)n(-c1ccc3c(c1)OCO3)c(=O)n2C | 1% | 18%[57 µM] | -2% | x | 21%[59 µM] | -16%
Cc1ccc(C2N(c3ccc(F)cc3)C(=O)C3CCCN32)cc1 (stereo not given) | -3% | 50% | -4% | -12% | u | -4%
O=C(NCC1CCCO1)C1c2ccccc2Oc2ccccc21 (stereo not given) | -7% | 31% | 1% | 2% | 28% | -5%
COc1ccccc1C(=O)N1CCC(N2CCN(c3ccccc3)CC2)CC1 | 50µM* | u | 7% | 7% | 35µM* | 2.5µM*
OCCNCCOc1ccccc1F | 0% | 33% | 6% | 9% | -1%[59 µM] | -7%
Cc1ccc2c(c1)c1ccc3c(c1n2C)C(=O)C=CC3=O | 10µM* | 3.2µM* | -21% | x | 1.6µM* | 6.3µM*
Cc1ccc(NC(=O)CSc2n[nH]c(-c3ccccn3)n2)cc1 | 4µM* | 58% | -2% | x | 8%[59 µM] | 4µM*
COc1ccc(NC(=O)N2CCN(S(=O)(=O)c3ccc4c(ccn4C)c3)CC2)cc1OC | -22% | 23%[57 µM] | 2% | x | -19%[59 µM] | u
COCc1c(Br)c(C)nc(OCC(=O)N/N=C/c2ccc(C)o2)c1C#N | -13% | 33% | 1% | -8% | -33% | -8%
CCOC(=O)c1cc(-c2ccccc2)n(CC(=O)Nc2ccc(OC)cc2OC)c1C | -6% | 46% | -11% | x | -17%[59 µM] | 22µM*
CCOc1ccc(CN(C)c2ccc(S(=O)(=O)N3CCN(C)CC3)cc2[N+](=O)[O-])cc1OC | u | -16% | -21% | -12% | -9%[12.7 µM] | u
CCc1ccc(/C([O-])=C(/C(=S)NCCN2CCOCC2)[n+]2ccccc2)cc1 | -22% | -2% | 6% | x | 25µM* | -26%
O=C(Nc1nc2c(F)cc(F)cc2s1)c1ccc(S(=O)(=O)N2CCc3ccccc32)cc1 | -16% | 5%[57 µM] | 1% | x | 5%[59 µM] | -28%
Brc1ccc(-c2cn3nc4c(nc3n2)CCCC4)cc1 | 10% | 70% | -17% | x | u | -7%[11.4 µM]
CCc1nc(SCC(=O)N2CCN(C(=O)c3ccco3)CC2)c2c3c(sc2n1)CCCC3 | -11% | -21% | -1% | -6% | 50µM* | u
CC(Cc1c[nH]c2ccccc12)C(=O)NCc1ccco1 (stereo not given) | 50µM* | u | u | x | 32µM* | u
Cc1sc2nc(C3CC3)nc(N3CCN(S(=O)(=O)c4ccc(F)cc4)CC3)c2c1C | 2% | 47% | 12% | 8% | 22%[59 µM] | -12%
COc1cc(/C=N/N2CCN(Cc3ccc(Cl)cc3)CC2)cc(Br)c1O | 50µM* | -21% | 5% | -1%[2.29 µM] | 2%[0.501 µM] | 45µM*
COc1ccc(NC(=S)c2ccc(N(C)C)cc2)cc1 | -26% | u | 7% | -15% | 25µM* | -11%
O=C1NC2c3c(Cl)sc(Cl)c3C(=O)C2O1 (stereo not given) | x | -24% | u | x | x | 56µM*
COc1ccc(-n2cc(C(=O)N(C)c3cc(C)ccc3OC)c3ccccc3c2=O)cc1 | u | 25% | -6% | x | u | -13%
COc1ccc(C(=O)NCC2(N3CCN(C)CC3)CCCCC2)cc1 | 2% | 37% | 14% | x | -6%[59 µM] | 4%
